Only a selection was taken, and hits are over-represented in it overall.
RMI FANCM FP = RMI-FANCM interaction inhibition | Fluorescence polarization, RMI core complex with F-MM2 peptide; active compounds read low | FP signal (polarization) at 33 µM | 70,000 tested, 0.58% active | AID 1159607; in the data active = FP signal below about 40
Large screens that a line does not name were inactive; ! = not active in a repeat.

CC1=NCCc2c1[nH]c1cc(O)ccc21	none
CC(N)Cc1ccc(O)cc1 (configuration not stated)	none
CC(C)=CCCC1(C)C=Cc2c(O)c3c(c(CC=C(C)C)c2O1)OC12C(=CC4CC1C(C)(C)OC2(C/C=C(/C)C(=O)O)C4=O)C3=O (configuration not stated)	none
CCOc1cccc2cc(C(=O)Nc3ccc(Br)cc3C(=O)c3ccccc3)oc12	none
O=C(Cc1ccccc1Cl)N1CCN(Cc2nc3ccccc3[nH]2)CC1	none
COc1ccc2c(c1)[nH]c1c(C)nccc12	none
C=C1NN=C(c2c[nH]c3ccccc23)O1	none
N[C@@H](CCl)C(=O)O	none
COc1c(CC=C(C)C)c2c(c3oc(=O)c(-c4ccc(O)cc4)c(O)c13)C=CC(C)(C)O2	RMI FANCM FP 13
Cc1ccc(C)c(Cn2cccc(C(=O)Nc3ccc(S(N)(=O)=O)cc3)c2=O)c1	none
O=C=NC1C=CS(=O)(=O)C1 (configuration not stated)	none
O=C1c2ccccc2C(=O)c2ccccc21	none
Cc1c(Cl)ccc2sc(N3CCNCC3)nc12	none
O=C(Cc1ccc(F)cc1)N1CCN(Cc2nc3ccccc3n2Cc2ccccc2)CC1	none
Cc1nc2ccc(NC(=O)C(C)(C)C)cc2c(=O)n1-c1ccccc1	none
CC(C)=CCCC1(C)C=Cc2c(O)c3c(c(CC=C(C)C)c2O1)OC12C(=CC4CC1C(C)(C)OC2(C/C=C(/C)C(=O)O)C4O)C3=O (configuration not stated)	none
Cc1cc(NC(=O)c2cccn(Cc3cccc(Cl)c3)c2=O)c2ccccc2n1	none
Cc1cc(C(=O)Nc2ccc(Cl)cc2C(=O)c2ccccc2Cl)n(C)n1	none
NC1=NC(=O)C(c2ccccc2)O1 (configuration not stated)	RMI FANCM FP 17
CC(Cc1ccc(O)cc1)NCC(O)c1cc(O)cc(O)c1 (configuration not stated)	RMI FANCM FP -13!
Cc1nc2ccc(NC(=O)C3CC3)cc2c(=O)n1-c1ccc(F)cc1	none
COc1ccc2c3c([nH]c2c1)C(C)=NCC3	RMI FANCM FP 35!
O=C(CS(=O)(=O)c1ccc(F)cc1)Nc1ccc(Br)cc1C(=O)c1ccccc1	none
NCCc1cc(O)c(O)cc1O	none
COc1cc2c(cc1OC)C(=O)c1ccc(OC)c(OC)c1OCC(=O)C2	none
COc1ccccc1OCC(=O)N1CCN(Cc2nc(C)cs2)CC1	none
O=C1C=CC(=O)c2c(O)cccc21	RMI FANCM FP -18
Cc1cc(NC(=O)c2cccn(Cc3ccccc3Cl)c2=O)no1	none
NC(Cc1cc(O)c(O)cc1O)C(=O)O (configuration not stated)	RMI FANCM FP -4
C[C@H](Cc1ccc2c(c1)OC(C(=O)O)(C(=O)O)O2)NC[C@H](O)c1cccc(Cl)c1	none

High-throughput results from PubChem BioAssay.
